Experiment [1] deals with Albumin (Bos taurus) (UniProt P02769). Put plainly: compounds binding labelled BSA control protein – biochemical, small-molecule microarray, Alexa647 label, 635/667 nm fluorescence, artefact control for SMM control protein annotation, profiling panel (AID 1118).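 Note: score merges 667 nm emission intensity and signal-to-noise per printed compound spot.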 The settings on record: BSA-A647 binding, fluorescence 635 nm, higher = more signal.
Experiment [2] in a line: probe aXIP binding to arrayed compounds – biochemical, NeuroSMM set, 635/667 nm fluorescence, primary screen (AID 1119).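 Note: probe is the protein aXip251-270 applied at 1 µg/mL to compound-printed slides; binding of probe to printed compounds measured as 667 nm fluorescence plus signal to noise.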 The settings on record: small-molecule microarray, higher = more signal, called active from +8 up or from −8 down.
The nature of experiment [3]: probe aNOTCH3 binding on compound microarray – biochemical, small-molecule microarray, 635/667 nm fluorescence, primary screen (AID 1120).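 Note: probe is a biotin-tagged antibody raised against NOTCH3 rather than NOTCH3 protein; score merges spot fluorescence near 667 nm with spot signal to noise.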 The settings on record: higher = more signal.
Experiment [4] can be described thus: probe aNOTCH2 binding on compound microarray – biochemical, small-molecule microarray, 635/667 nm fluorescence, primary screen (AID 1121).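 Note: score merges feature fluorescence read at 667 nm with its signal to noise.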 The settings on record: higher = more signal.
Experiment [5] deals with Carbonic anhydrase 2 (Homo sapiens) (UniProt P00918). Put plainly: compounds binding carbonic anhydrase 2 – biochemical, small-molecule microarray, Alexa647-labelled CAII, profiling panel (AID 1122). As to conditions: CAII-A647 binding fluorescence, higher = more signal.
Experiment [6] is described as follows: COS7 lysate on small-molecule microarray, probe aHis, 635 nm (AID 1123).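 Note: z-score combines 667nm fluorescence intensity with signal-to-noise per printed compound spot.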 As to conditions: COS7 cell lysate, fluorescence, higher = more signal.
Experiment [7] is described as follows: probe aLAP1 signal on lysate-treated microarray – cell lysate, small-molecule microarray, COS7 lysate, primary screen (AID 1124).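 Note: lysate comes from COS7 cells expressing LAP1 and is applied at 0.3 µg/mL; score merges spot fluorescence near 667 nm with signal-to-noise over triplicate slides.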 The settings on record: probe aLAP1, fluorescence, higher = more signal.
The test system of experiment [8] is Sam68 (KHDRBS1). In words: compounds binding KHDRBS1 protein – biochemical, small-molecule microarray, 635 nm fluorescence, primary screen (AID 1125).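 Note: score merges 667 nm channel intensity with signal to noise over triplicate slides.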 The settings on record: higher = more signal.
Experiment [9] relates to Chordin-like protein 2 (CHRDL2). In words: compounds binding chordin-like 2 – biochemical, small-molecule microarray, 635 nm fluorescence, primary screen (AID 1126).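 Note: printed compound slides probed with Chrdl2 protein at 4 µg/mL for 1 h at 4 C; score merges 667 nm emission intensity with signal to noise over three replicate slides.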 The settings on record: fluorescence 635 nm, higher = more signal.
The target in experiment [10] is Concanavalin-A (Canavalia ensiformis) (UniProt P02866). Put plainly: compounds binding concanavalin A lectin – biochemical, small-molecule microarray, Alexa647 label, 635 nm, artefact control for SMM control protein annotation, primary screen (AID 1127).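 Note: z combines 667 nm emission intensity with signal-to-noise across three replicate slides.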 The settings on record: ConA-A647 binding fluorescence, higher = more signal.
Experiment [11] in a line: compounds binding Alexa647 anti-His antibody – biochemical, small-molecule microarray, 635 nm fluorescence, artefact control for SMM control protein annotation, primary screen (AID 1128).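 Note: score merges feature fluorescence with signal-to-noise for each printed compound spot.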 As to conditions: higher = more signal.
The test system of experiment [12] is Human papillomavirus type 1a E7 protein (residues 1-88). In words: HPV1a E7 small-molecule binders, primary screen, biochemical, small-molecule microarray, residues 1-88, 635 nm (AID 1129). As to conditions: small-molecule microarray binding, fluorescence 635 nm; higher = more signal.
Experiment [13] has as its target Focal adhesion kinase 1 (Homo sapiens) (UniProt Q05397). In words: PTK2 protein binding on printed compound slides – biochemical, small-molecule microarray, 635/667 nm fluorescence, BSA, DTT, primary screen (AID 1130).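 Note: composite of spot emission at 667 nm and signal to noise over triplicate slides.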 The settings on record: 635 nm fluorescence, higher = more signal.
In experiment [14] the test system is Fibrinogen (Alexa647-labelled). Put plainly: Alexa647-fibrinogen binding to printed small molecules – biochemical, small-molecule microarray, 635/667 nm fluorescence, artefact control for SMM control-protein annotation, profiling panel (AID 1131).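 Note: z-score merges 667 nm fluorescence with per-spot signal-to-noise over triplicate slides.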 As to conditions: fibrinogen-A647 binding fluorescence, higher = more signal.
In experiment [15] the target is Follistatin (Homo sapiens) (UniProt P19883). Put plainly: FST protein binding to printed compounds – biochemical, small-molecule microarray, 635/667 nm fluorescence, primary screen (AID 1132). The settings on record: 635 nm fluorescence, higher = more signal.
Experiment [16] has as its target Fibroblast growth factor 2 (Homo sapiens) (UniProt P09038). In words: basic fibroblast growth factor binding to printed compounds – biochemical, small-molecule microarray, 635/667 nm fluorescence, primary screen (AID 1133). As to conditions: FGF2, fluorescence 635/667, higher = more signal.
A short description of experiment [17]: JC-1 mitochondrial potential readout, lung cancer cells – cell-based, A549, JC-1 fluorescence, basal, 24 h, 100 nL, profiling panel (AID 1138).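 Note: A549 lung adenocarcinoma cells under basal conditions with no added stimulus; test concentration not given here.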 As to conditions: higher = more signal.
Experiment [18] has as its system Lefty1. Put plainly: Lefty1 protein binding to printed compounds – biochemical, small-molecule microarray, 635/667 nm fluorescence, primary screen (AID 1139). As to conditions: fluorescence 635/667, higher = more signal.
Experiment [19] has as its system wheat germ agglutinin (Triticum aestivum), Alexa647-labelled. In words: Alexa647-WGA lectin binding to printed small molecules – biochemical, small-molecule microarray, 635/667 nm fluorescence, artefact control for SMM control-protein annotation, profiling panel (AID 1140).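 Note: score merges 667 nm feature emission with signal to noise over triplicate slides.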 As to conditions: WGA-A647 binding, 635 nm fluorescence, higher = more signal.
The target in experiment [20] is Luciferin 4-monooxygenase (Photinus pyralis) (UniProt P08659). Put plainly: inhibition of purified Photinus pyralis luciferase – biochemical, luminescence, purified enzyme, 2006 set, primary screen (AID 1141).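 Note: cell-free assay with purified firefly luciferase at 100 ng per well in PBS; test concentration not given here.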 The settings on record: purified firefly luciferase, SteadyGlo luminescence, 30 min; higher = more signal, called active from +8 up or from −8 down.

For five molecules, composite z-score, composite Z-score and z-score results are on record in PubChem BioAssay.

Activity calls are given as the source filed them.

Fibroblast growth factor 2 (Homo sapiens), sequence (P09038 whole entry, looked up): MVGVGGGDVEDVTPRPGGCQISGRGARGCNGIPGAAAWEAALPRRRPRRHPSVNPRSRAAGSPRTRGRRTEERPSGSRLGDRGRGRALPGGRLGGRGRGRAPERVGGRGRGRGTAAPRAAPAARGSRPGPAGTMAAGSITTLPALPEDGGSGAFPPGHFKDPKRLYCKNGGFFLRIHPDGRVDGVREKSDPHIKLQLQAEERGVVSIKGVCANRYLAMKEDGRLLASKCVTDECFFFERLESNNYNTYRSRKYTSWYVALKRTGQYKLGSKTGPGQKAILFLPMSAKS
Focal adhesion kinase 1 (Homo sapiens), sequence (Q05397 whole entry, looked up): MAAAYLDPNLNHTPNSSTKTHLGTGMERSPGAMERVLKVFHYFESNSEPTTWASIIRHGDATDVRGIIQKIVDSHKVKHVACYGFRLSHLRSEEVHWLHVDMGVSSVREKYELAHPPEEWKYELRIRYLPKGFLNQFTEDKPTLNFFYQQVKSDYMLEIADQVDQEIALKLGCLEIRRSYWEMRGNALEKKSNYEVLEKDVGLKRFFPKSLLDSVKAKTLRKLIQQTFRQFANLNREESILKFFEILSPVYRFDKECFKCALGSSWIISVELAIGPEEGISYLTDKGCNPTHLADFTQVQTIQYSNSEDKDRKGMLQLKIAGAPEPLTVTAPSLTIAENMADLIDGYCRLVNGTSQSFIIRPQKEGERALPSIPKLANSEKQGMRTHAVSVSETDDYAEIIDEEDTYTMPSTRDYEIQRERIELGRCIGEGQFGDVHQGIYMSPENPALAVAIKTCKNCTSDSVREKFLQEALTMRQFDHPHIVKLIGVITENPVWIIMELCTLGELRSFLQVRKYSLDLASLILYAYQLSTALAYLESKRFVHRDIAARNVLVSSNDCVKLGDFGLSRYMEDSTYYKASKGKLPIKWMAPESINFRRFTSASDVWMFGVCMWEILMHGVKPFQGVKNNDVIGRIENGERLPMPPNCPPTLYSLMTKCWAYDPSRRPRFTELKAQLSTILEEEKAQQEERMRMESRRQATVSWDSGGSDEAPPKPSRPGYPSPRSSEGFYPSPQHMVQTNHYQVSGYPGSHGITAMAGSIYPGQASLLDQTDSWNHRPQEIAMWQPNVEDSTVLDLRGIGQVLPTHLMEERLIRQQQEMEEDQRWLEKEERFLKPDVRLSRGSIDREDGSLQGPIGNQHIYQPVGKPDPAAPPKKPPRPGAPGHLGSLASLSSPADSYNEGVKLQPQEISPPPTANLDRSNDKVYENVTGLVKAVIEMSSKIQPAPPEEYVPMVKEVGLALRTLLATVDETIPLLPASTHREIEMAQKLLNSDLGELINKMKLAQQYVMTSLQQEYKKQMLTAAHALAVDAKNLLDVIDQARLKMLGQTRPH
Luciferin 4-monooxygenase (Photinus pyralis), sequence (P08659 whole entry, looked up): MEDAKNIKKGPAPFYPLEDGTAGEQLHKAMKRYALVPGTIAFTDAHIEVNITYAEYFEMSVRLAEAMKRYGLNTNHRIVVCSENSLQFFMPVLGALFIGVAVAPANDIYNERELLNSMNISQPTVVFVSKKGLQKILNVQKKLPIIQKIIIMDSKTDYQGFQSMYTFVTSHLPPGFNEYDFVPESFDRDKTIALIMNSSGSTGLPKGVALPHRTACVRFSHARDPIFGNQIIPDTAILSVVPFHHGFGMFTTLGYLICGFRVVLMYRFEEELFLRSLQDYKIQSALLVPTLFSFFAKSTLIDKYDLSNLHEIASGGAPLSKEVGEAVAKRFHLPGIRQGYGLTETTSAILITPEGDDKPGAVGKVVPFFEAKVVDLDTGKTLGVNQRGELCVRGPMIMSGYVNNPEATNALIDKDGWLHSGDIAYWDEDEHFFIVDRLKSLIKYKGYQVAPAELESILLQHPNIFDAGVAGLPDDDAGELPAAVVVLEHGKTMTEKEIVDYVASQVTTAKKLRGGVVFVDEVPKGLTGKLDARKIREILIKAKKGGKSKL
Follistatin (Homo sapiens), sequence (P19883 whole entry, looked up): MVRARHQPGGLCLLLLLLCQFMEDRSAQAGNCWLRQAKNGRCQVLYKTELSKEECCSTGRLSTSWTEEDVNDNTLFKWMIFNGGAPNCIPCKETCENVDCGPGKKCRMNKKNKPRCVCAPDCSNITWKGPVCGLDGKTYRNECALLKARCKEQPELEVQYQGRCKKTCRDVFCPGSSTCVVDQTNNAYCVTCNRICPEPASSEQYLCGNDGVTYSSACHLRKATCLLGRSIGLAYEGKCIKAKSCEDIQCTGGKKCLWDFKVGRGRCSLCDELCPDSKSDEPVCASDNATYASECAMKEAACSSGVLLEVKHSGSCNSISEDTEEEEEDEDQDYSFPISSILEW
Albumin (Bos taurus), sequence (P02769 whole entry, looked up): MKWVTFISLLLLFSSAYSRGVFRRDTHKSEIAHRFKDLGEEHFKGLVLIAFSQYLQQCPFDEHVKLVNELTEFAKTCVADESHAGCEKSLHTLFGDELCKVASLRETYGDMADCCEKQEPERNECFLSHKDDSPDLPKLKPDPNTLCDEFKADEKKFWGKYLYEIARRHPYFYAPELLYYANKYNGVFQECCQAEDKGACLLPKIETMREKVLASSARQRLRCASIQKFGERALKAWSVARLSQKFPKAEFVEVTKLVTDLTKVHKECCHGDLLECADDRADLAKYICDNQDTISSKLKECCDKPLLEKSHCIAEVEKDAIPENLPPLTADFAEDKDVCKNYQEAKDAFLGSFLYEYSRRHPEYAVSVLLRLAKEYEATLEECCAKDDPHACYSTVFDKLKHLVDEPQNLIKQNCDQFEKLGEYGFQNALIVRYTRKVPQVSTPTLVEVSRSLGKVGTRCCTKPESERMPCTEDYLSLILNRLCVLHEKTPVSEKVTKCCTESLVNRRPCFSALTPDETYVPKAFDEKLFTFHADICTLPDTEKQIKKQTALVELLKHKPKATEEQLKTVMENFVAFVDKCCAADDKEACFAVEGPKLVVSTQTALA
Concanavalin-A (Canavalia ensiformis), sequence (P02866 whole entry, looked up): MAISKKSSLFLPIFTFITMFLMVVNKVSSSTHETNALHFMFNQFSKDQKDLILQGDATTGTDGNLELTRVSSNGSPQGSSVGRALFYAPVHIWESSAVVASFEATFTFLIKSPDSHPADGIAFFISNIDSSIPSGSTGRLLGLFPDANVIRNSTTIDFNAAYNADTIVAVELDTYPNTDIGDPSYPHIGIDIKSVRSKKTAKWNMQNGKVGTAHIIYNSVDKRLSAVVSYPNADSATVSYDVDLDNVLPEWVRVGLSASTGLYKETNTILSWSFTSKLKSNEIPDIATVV

With `O=C1NC(=O)C2C1C=CC(C(O)C(c1ccccc1)c1ccccc1)N2Nc1ccccn1` (stereo not given), the composite z-score in [1] is 0.26; in experiment [3], 0.15; in experiment [4] it was 0.256; in experiment [5], 0.809; in experiment [6] it was 0.899; in experiment [7] it was 0.754. For the same molecule, the composite z-score was -0.0644 in [8]; 0.691 in experiment [9]; -0.516 in [10]; 2.42 in experiment [11]; 1.15 in [12]; 0.595 in experiment [13]. The composite z-score in [14] was 0.987; in experiment [15], 0.709; in experiment [16], 1.06; in experiment [18], -0.0403; in experiment [19], 0.843. Also, the composite Z-score in experiment [2] was -0.212 (inactive). Besides, the z-score is 0.669 in experiment [17] and -2.04 (inactive) in [20].

On to `[N-]=[N+]=Nc1ccccc1C[C@]1(C(=O)N2CCCCC2)N=C(c2ccc(OCCCO)cc2)O[C@H]1c1ccccc1`, for which the composite z-score in experiment [1] was 0.737; in [3], 0.196; in experiment [4], 0.179; in experiment [5], 0.708; in experiment [6] it was 1.52; in experiment [7], 0.121. Further, the composite z-score in experiment [8] was 1.31; in experiment [9], -0.249; in experiment [10], 1.18; in experiment [11], 2.69; in experiment [12], 1.2; in [13] it was 0.307. Moreover, the composite z-score was determined as 0.934 in experiment [14]; 1.26 in [15]; 1.38 in [16]; 0.225 in experiment [18]; 1.22 in experiment [19]. Further, the composite Z-score in experiment [2] was -0.399 (inactive). Moreover, the z-score in [17] is -0.0876; in experiment [20], -1.99 (inactive).

With `C=CCNC(=O)[C@H]1[C@@H]2C(=O)O[C@@H](c3ccccc3)[C@@H](c3ccccc3)N2[C@@H](c2ccc(O)cc2)[C@]12C(=O)N(C(=O)OCCOC)c1ccc(C#Cc3ccc(OC)cc3)cc12`, the composite z-score in [1] is 0.451; in experiment [3], 0.0271; in [4] it was -0.112; in experiment [5] it was 0.382; in [6], 0.428; in [7] it was 0.5. Besides, the composite z-score is 0.934 in experiment [8]; -0.142 in [9]; 0.876 in [10]; 0.91 in [11]; 1.13 in [12]; 0.319 in [13]. The composite z-score in experiment [14] came to 0.658; in experiment [15], 0.751; in experiment [16], 0.817; in experiment [18] it was 0.402; in experiment [19] it was 0.58. In addition, the composite Z-score in [2] is -0.0437 (inactive). Further, the figures for the z-score in [17] and in [20] were -1.33 and 0.39 (inactive), respectively.

On to `C=C(COC)C(=O)CC[C@H](OC(C)=O)c1ccc(CO)o1`, for which the composite z-score in experiment [1] was 0.485; in experiment [3], -0.0328; in experiment [4], -0.14; in experiment [5], 0.472; in experiment [6], -0.273; in [7], -0.218. Further, the composite z-score is -0.893 in [8]; 0.268 in [9]; 0.753 in experiment [10]; 1.59 in experiment [11]; -0.805 in experiment [12]; -0.451 in experiment [13]. For the same molecule, the composite z-score in experiment [14] was 0.0974; in experiment [15] it was 1.37; in experiment [16], 1.45; in [18], 0.744; in [19], 0.841. In experiment [2], the composite Z-score is 4.03 (inactive). Moreover, the z-score is -0.403 in experiment [17] and 0.288 (inactive) in [20].

With `COC(=O)[C@@]1(Cc2ccccc2)[C@H]2c3cc(C(=O)N(C)C)n(Cc4ccc(Cl)c(C(F)(F)F)c4)c3C[C@H]2CN1C(=O)c1ccccc1`, the composite z-score in [1] was found to be 0.811; in [3], 0.745; in experiment [4], 0.445; in [5], 0.668; in [6], 1.9; in [7] it was 0.402. The composite z-score in experiment [8] is 1.2; in [9], -0.123; in experiment [10], 0.95; in experiment [11], 1.17; in experiment [12], 1.16; in experiment [13], -0.104. In addition, the composite z-score in [14] is 0.93; in experiment [15] it was 1.22; in experiment [16], 0.33; in [18], 1.33; in [19], 0.674. Moreover, the composite Z-score in experiment [2] is -0.215 (inactive). Besides, the z-score was 0.32 in [17] and 1.52 (inactive) in [20].
